# MPTP block = permeability transition pore inhibition; isolated mouse mitochondria, Ca2+ swelling absorbance, 30 min; inhibition, % at 10 µM; actives 1.4% (n = 360,000);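 active = inhibition of 50% or more, scaled per plate between neutral and stimulator controls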;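 note: 0% = DMSO wells given calcium and 100% = 1 mM EGTA wells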
# HSF1 inhib = HSF1 inhibition; NIH3T3-HGL HSE-luciferase, MG132-induced, luminescence 8 h; stronger effect = lower value; activity change, negative = inhibition, % at 7.5 µM (by protocol); actives 0.77% (n = 300,000);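 active = more than half of replicate wells show activity change below -50%, luminescence cut by over half; inconclusive = some wells, but at most half, below -50%; inactive = no replicate well below -50%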;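 note: luciferase reports HSF-1 transcriptional activity via heat shock element; 0% = median of DMSO wells and -100% = zero luminescence signal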
# dFosB act-1 = mouse delta FosB homodimer activation; P13346; purified delta FosB, TAMRA-CDK5 oligo fluorescence polarization; percent of positive-control signal above neutral wells; activation, % at 25 µM; actives 0.99% (n = 340,000);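 active = mean activation above about 17%, with every replicate also reaching it, limit read from the data, passing the limit was not always enough; inconclusive = only one of the two conditions met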
# Target sequence (P13346 whole entry, looked up): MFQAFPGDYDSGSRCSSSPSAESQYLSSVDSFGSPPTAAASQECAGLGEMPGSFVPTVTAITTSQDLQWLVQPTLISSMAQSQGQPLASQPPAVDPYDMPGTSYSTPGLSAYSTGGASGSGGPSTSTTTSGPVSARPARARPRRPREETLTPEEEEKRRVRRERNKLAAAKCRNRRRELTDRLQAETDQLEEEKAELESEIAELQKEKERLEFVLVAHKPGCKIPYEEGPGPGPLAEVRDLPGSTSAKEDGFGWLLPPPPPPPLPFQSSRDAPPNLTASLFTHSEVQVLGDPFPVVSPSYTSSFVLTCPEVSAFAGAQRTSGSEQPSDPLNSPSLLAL
# Platelet DG rel = modulates dense granule release in human platelets | actives 0.22% (n = 300,000) | human platelet-rich plasma, SFLLRN dense granule ATP release, luminescence | inhibition, %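 (compounds screened at 7.5 µM in platelet-rich plasma)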 | AID 1663;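 active = mean replicate score, as percent of positive control, at or above 50; inconclusive = mean below 50 but at least one replicate at or above 50; inactive = mean and every replicate below 50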
# HSF1 activator = increases HSF-1 driven luciferase reporter signal; NIH3T3-HGL HSF-1 luciferase reporter, MG132, 8 h; 100% = twice DMSO control signal; activation, % at 9 µM; actives 1.7% (n = 300,000);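 active = mean replicate activation of at least 50% with a set share of replicates each reaching 50%; inconclusive = only one of those two conditions met; inactive = mean below 50% and too few replicates reaching it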;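 note: 0% = median of the neutral control wells and 100% = twice that signal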
# HSP90 refold inh = blocks HSP90-mediated luciferase refolding in reticulocyte lysate; actives 0.91% (n = 290,000); inhibition, % at 5.6 µM; AID 1789; Rabbit reticulocyte lysate, luciferase refolding luminescence, 3 h;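 active = inhibition above the screen-wide mean plus 3 SD, computed separately per campaign, cut at about 16% in these data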;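 note: 0% = DMSO wells and 100% = 60 µM geldanamycin wells; inhibitors lower the luminescence because luciferase stays unfolded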
# dFosB act-2 = enhances mouse delta FosB homodimer binding to DNA; shares compounds with dFosB act-1; AID 588690; purified delta FosB, TAMRA-CDK5 oligo fluorescence polarization; normalised: neutral wells 0, positive control 100; 2,400 tested, under 10 active; activation, % at 24.9 µM;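 active = highest replicate activation at or above 34% and every replicate reaching that threshold; inconclusive = meets only one of the two criteria; inactive = meets neither criterion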;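 note: higher polarization means more probe DNA bound by delta FosB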
# Rh123 counter = Rhodamine 123 counter-screen of mitochondrial pore hits; inhibition, % at 10 µM; actives 78% (n = 5,000); shares compounds with MPTP block; isolated mitochondria, membrane potential, Rhodamine 123 fluorescence; AID 624504; in the data active = inhibition above about 22%;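 note: 0% = DMSO vehicle and 100% = positive control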
# MPTP swell DR = dose response confirmation of mitochondrial permeability transition pore inhibitors; IC50, µM; actives 58% (n = 780); AID 651561; isolated mitochondria swelling, absorbance; shares compounds with MPTP block; in the data active = IC50 below about 20 µM
# MPTP counter DR = counter-screen for mitochondrial permeability transition pore inhibitors, dose response | isolated mitochondria counterscreen, fluorescence read-out | IC50, µM | actives 49% (n = 780) | shares compounds with MPTP block | AID 651564; in the data active = IC50 below about 80 µM
# Active calls of the source: *; i = inactive; ? = inconclusive; nt = not tested or not shown; + = active, no number. Compounds with a hit are over-represented: about 4.9% of the library has one in this group of screens.
SMILES,MPTP block,HSF1 inhib,dFosB act-1,Platelet DG rel,HSF1 activator,HSP90 refold inh,dFosB act-2,Rh123 counter,others
COCc1nc2sc3c(c2c(=O)[nH]1)CCCC3,1.9,0.9,-2.1,-0.4,-4.5,0.3,nt,nt,
CN(C)/N=C/C=C1\CC/C(=C\c2ccc(Br)cc2)C1=O,1.9,-0.6,-13.3,0.8,-0.3,2.9,nt,nt,
COc1cccc(OCC(O)CN2CCC(CN3C(=O)c4cccc5cccc(c45)C3=O)CC2)c1 (configuration not stated),72.3*,-2.6,45.5*,-2.8,-7.5,1.2,3.5,49.5*,
COc1cc(OC)c(OC)cc1CNCC1COc2ccccc2O1 (configuration not stated),-0.4,10.2,-4.0,8.1,11.5,-3.1,nt,nt,
Cc1ccsc1C(=O)Nc1ccc(S(=O)(=O)N2CCOCC2)cc1,-2.9,nt,-1.3,nt,nt,nt,nt,nt,
CC(=O)c1c(C)[nH]c(C(=O)Nc2nc(-c3ccc(Cl)cc3)cs2)c1C,94.1*,9.3,0.4,20.9,39.5,-5.2,nt,58.0*,
O=c1[nH]c(-c2ccc(F)cc2)nc2c1sc(=S)n2-c1ccccc1,55.6*,0.9,23.6*,1.2,18.9,6.5,2.6,8.1,MPTP swell DR=i;MPTP counter DR=<2.5*
CCN(C(=S)Nc1cccc(C)c1)c1ccccc1,0.0,3.6,5.8,7.8,-8.0,3.9,nt,nt,
O=C(/C=C/c1ccc2c(c1)OCO2)NCc1ccncc1,1.8,13.3,2.1,0.1,3.3,3.0,nt,nt,
O=C(Nc1ccc([N+](=O)[O-])cc1)Nc1nc(-c2ccc(Cl)s2)cs1,91.3*,-4.2,28.7*,-4.9,13.5,-0.7,7.4,86.5*,
C#CCOc1ccccc1CNC1CCN(Cc2ccccc2)CC1,-0.4,-3.0,7.4,-0.2,-4.4,5.8,nt,nt,
O=C(O)c1ccc(NC2=C(Cl)C(=O)c3ccccc3C2=O)cc1,6.6,?,0.7,-2.9,-38.9,6.4,nt,nt,
Cc1cc2nc(C)n(CCCNC(=O)Nc3cccc4ccccc34)c2cc1C,87.7*,21.7,53.2*,2.1,19.1,7.0,2.4,91.3*,
CCN1CCN(c2cc(N3CCc4ccccc4C3)c(F)cc2[N+](=O)[O-])CC1,103.5*,0.2,18.6*,18.5,-6.6,5.4,0.3,-11.6,
CCCN1CCN(C(=O)c2ccc(S(=O)(=O)N(C)c3ccccc3OC)cc2)CC1,-2.3,nt,nt,nt,nt,nt,nt,nt,
CCOc1cc(CNCCCN2CCOCC2)cc(Br)c1OCc1ccccc1Cl,99.6*,15.4,20.7*,-0.5,13.2,-1.5,0.6,-4.3,
Cc1cccc(NC(=O)Nc2ccc(C)cc2Br)c1,13.0,9.4,20.4*,7.7,24.6,-3.6,4.6,nt,
S=C(NCCc1ccccc1)N/N=C/C1CCCCC1,nt,21.1,nt,2.8,21.7,2.3,nt,nt,
CCN(Cc1ccncc1)C(=O)c1cc(COc2c(F)cccc2F)on1,0.9,-1.8,-0.8,1.1,0.8,-9.2,nt,nt,
c1ccc(CN2C3=NCCN3c3ccccc32)cc1,0.3,-3.6,3.7,10.2,16.5,1.2,nt,nt,
c1ccc(CC2CCN(C3=Nc4cccc5cccc3c45)CC2)cc1,51.1*,5.9,23.0*,0.3,3.9,0.2,-4.5,28.6*,
COc1ccc(N(CC(=O)Nc2ccc(F)c(Cl)c2)S(=O)(=O)c2c(C)noc2C)cc1,68.8*,6.4,27.8*,-3.6,7.1,0.4,2.3,77.7*,
COc1ccc2cc(C(=O)Nc3ccc(O)cc3)sc(=O)c2c1OC,1.3,2.2,5.0,-0.2,4.7,-1.3,nt,nt,
CC(=O)N1c2ccc(S(=O)(=O)N3CCC(C(=O)N4CCN(c5ccc(Cl)cc5)CC4)CC3)cc2CC1C (configuration not stated),0.5,1.2,-2.7,-6.4,-9.6,-0.5,nt,nt,
O=[N+]([O-])c1cccc(N=Nc2ccc(O)cc2O)c1,83.7*,nt,-15.0,nt,nt,nt,nt,72.5*,
SMILES,MPTP block,HSF1 inhib,dFosB act-1,Platelet DG rel,HSF1 activator,HSP90 refold inh,dFosB act-2,Rh123 counter,others
Cc1cccc(C)c1NC(=O)C(c1ccccc1F)n1c(=O)c(-c2ccccc2)nc2ccccc21 (configuration not stated),1.1,nt,nt,nt,nt,nt,nt,nt,
COc1ccc(OCc2nnc(NC(=O)Nc3ccc(F)cc3)s2)cc1,74.2*,-10.0,73.2*,-5.3,-14.0,-0.8,-1.2,82.2*,
Cc1ccc(NC(=O)CSCC(=O)Nc2ccccc2N2CCCC2)cc1,0.1,7.2,-5.5,-2.9,8.2,nt,nt,nt,
Cc1cccc(-c2nsc(SCC(=O)Nc3ccc4c(c3)OCO4)n2)c1,54.1*,38.5,19.6*,-11.3,47.9,-1.5,-0.3,65.0*,
Cc1cc(C)c2oc(C(=O)Nc3ccc(S(=O)(=O)N4CCC(C)CC4)cc3)cc(=O)c2c1,59.6*,-3.5,23.4*,-4.4,3.9,8.2,1.1,-8.5,MPTP swell DR=>100;MPTP counter DR=>80
CCCC(=O)Nc1nc(C)c(-c2csc(Nc3cc(OC)ccc3OC)n2)s1,0.3,3.3,-2.4,0.6,0.1,-0.7,nt,nt,
COc1ccc(/C=N/NC(=O)c2cnccn2)cc1O,-0.6,4.1,4.4,5.2,5.6,-2.2,nt,nt,
O=C(N1CCCC1)C(F)(F)Oc1ccc(F)cc1,-1.5,4.0,-10.8,8.9,7.7,-3.0,nt,nt,
Cc1c(Cl)cccc1N1C(=O)CC(Sc2ccccc2N)C1=O (configuration not stated),-0.6,nt,nt,nt,nt,nt,nt,nt,
O=C(Nc1ccc(Oc2ncnc3cc(Cl)ccc23)nc1)Nc1cccc(C(F)(F)F)c1,89.5*,-2.9,39.7*,-1.0,-5.3,-1.4,-4.4,25.4*,
CCOC(=O)C1(C)CCCN1C(=O)c1ccc(OC)c(F)c1 (configuration not stated),1.8,nt,nt,nt,nt,nt,nt,nt,
O=C(N/N=C/c1ccc2c(c1)OCO2)c1cccc(NC(=O)c2ccccc2Cl)c1,-0.1,3.5,21.3*,25.5,27.0,1.2,3.6,nt,
Cc1cc(Nc2cccc(Cl)c2)nc(NCc2ccccc2)n1,82.2*,-2.2,40.9*,9.3,-1.8,0.5,-1.4,86.8*,
COc1cc2c(cc1OC)-c1cc(NC3CC3)nc(=O)n1CC2,-7.9,4.3,-1.8,43.6,33.7,0.2,nt,nt,
O=C(Nc1ccc(Cl)cc1)Nc1nc(-c2ccccc2)cs1,94.1*,1.3,29.8*,1.9,13.9,2.6,5.6,91.9*,
Cc1cccc(OCCN2C(=O)C(=O)c3cc(C)ccc32)c1,3.3,-14.5,-12.6,11.2,-15.6,-2.1,nt,nt,
Cn1c(=O)n(C)c2cc(N3CCOCC3)c(NC(=O)c3cccc(Cl)c3)cc21,-0.4,-4.0,-3.4,2.0,2.9,3.5,nt,nt,
